Shown are actives, neighbours in structure and some others; about 4.6% of the full set was active somewhere.
tim23-1 inh = growth inhibitors of tim23-1 mutant yeast, primary screen, luminescence, uHTS; S. cerevisiae tim23-1 growth, BacTiter-Glo luminescence, 24 h; inhibition, % at 20 µM; hit rate 1.3% among 330,000;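 active = growth inhibition of the mutant yeast at or above 50%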;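 also: temperature-sensitive mutant grown at 25 °C; plate controls were DMSO-treated mutant yeast for no effect and medium wells lacking yeast for full effect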
tim10-1 inh = growth inhibitors of tim10-1 mutant yeast, primary screen, luminescence, uHTS; hit rate 2.2% among 330,000; S. cerevisiae tim10-1 ts strain growth, BacTiter-Glo, 24 h; inhibition, % at 20 µM;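 active = inhibition of at least 40%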;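 also: mutant grown at 25 °C; 0% = DMSO wells with yeast and 100% = wells holding no yeast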
SKKanGAS inh = S. pyogenes SKKanGAS growth inhibitors in kanamycin, primary screen, streptokinase expression inhibitor project, SKKanGAS strain, BacTiter-Glo luminescence | hit rate 1.3% among 300,000 | 6 h | inhibition, % at 7.5 µM;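 active = mean replicate score, as percent of positive control median, at least 50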;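 also: strain carries kanamycin resistance gene driven by streptokinase promoter and grows in 40 µg/ml kanamycin; loss of luminescence reflects streptokinase promoter inhibition or plain growth inhibition; 0% = median of DMSO wells and 100% = positive control at its reference dose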
TIM10 inh = growth inhibitors of isogenic TIM10 control yeast, primary screen, counter-screen for tim10-1 yeast inhibitor project, luminescence, uHTS | S. cerevisiae TIM10 strain growth, BacTiter-Glo luminescence, 24 h | inhibition, % at 10 µM | hit rate 1.4% among 330,000 | AID 463195, 2010;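 active = inhibition of 40% or more at the single tested concentration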;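 also: wild-type TIM10 isogenic control strain grown at permissive 25 °C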
NALP3 yeast inh = NALP3 inflammasome inhibitors in reconstituted yeast, primary screen, luminescence, uHTS; Yeast reconstituted NLRP3/ASC/caspase-1, beta-gal luminescence, 24 h; hit rate 0.39% among 330,000; inhibition, % at 10 µM;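 active = inhibition of 50% or more; inactive = inhibition below 50%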;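 also: plate controls were induced DMSO wells for no effect and uninduced yeast grown without galactose for full effect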
tim10-1 confirm = growth inhibitors of tim10-1 mutant yeast, confirmation, single concentration, luminescence, S. cerevisiae; shares compounds with tim10-1 inh; S. cerevisiae tim10-1 ts strain growth, BacTiter-Glo, 24 h; inhibition, % at 20 µM; hit rate 56% among 7,400;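 active = inhibition of yeast growth at or above a set limit in either of two repeat tests at 20 µM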;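 also: tim10-1 mutant grown at permissive 25 °C to find synthetic lethal compounds; 0% = DMSO yeast wells and 100% = medium wells without yeast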
An asterisk follows results filed as active; nt = not tested or not shown.

SMILES	tim23-1 inh	tim10-1 inh	SKKanGAS inh	TIM10 inh	NALP3 yeast inh	tim10-1 confirm
O=C(Cc1ccc(S(=O)(=O)N2CCOCC2)s1)Nc1cc(Cl)ccc1Cl	34	44*	nt	23	-2	36*
COc1ccc(C2/C=C\CN(C(=O)c3ccc(C)cc3)CC(=O)N2Cc2ccc(F)cc2)cc1 (configuration not stated)	8	40*	5	13	14	21
O=C(Nc1ccc(S(=O)(=O)Nc2ncccn2)cc1)C1=NN(c2ccccc2)C(=O)CC1	-11	-12	17	5	3	nt
Cc1onc(-c2ccccc2)c1C(=O)NC(=S)Nc1sc2c(c1C#N)CCC(C)C2 (configuration not stated)	36	38	-4	36	9	nt
CC1CCc2c(sc(NC(=O)CSc3ncn[nH]3)c2C#N)C1 (configuration not stated)	12	-2	6	-3	12	nt
CCC(C)(C)C(=O)Nc1ncc(S(=O)(=O)c2ccc([N+](=O)[O-])cc2)s1	16	42*	11	16	15	27
Cc1ccc(NC(=O)O/N=C/c2ccc(N(C)C)cc2)cc1	10	5	1	16	20	nt
N/C(=N\OC(=O)c1cc(Cl)ccc1Cl)c1cccnc1	-5	41*	6	21	-22	25
COc1ccc2cc3cc(C(=O)N4CC(C)CC(C)C4)oc3nc2c1 (configuration not stated)	46	56*	19	30	17	21
C=C(C)C1Cc2c(C)nn(-c3nc(C)cc(C)n3)c2C1 (configuration not stated)	24	42*	56*	11	-9	23
CCOC(=O)N1CCC(n2c(SCC(=O)NCc3ccccc3)nc3ccccc3c2=O)CC1	32	43*	4	25	10	21
COC1=CC(=O)C(O)=C(CCCCCCC/C=C/CCCCCCCC2=C(O)C(=O)C=C(OC)C2=O)C1=O	43	43*	24	-2	20	38*
CCN(CC)CC(=O)Nc1sc(C)cc1C(=O)c1ccccc1	35	7	0	12	22	nt
Cc1ccc(S(=O)(=O)N2C/C=C\CN(S(=O)(=O)c3ccccc3Br)CC2)cc1	49	25	nt	9	nt	nt
COc1ccc(CCNC(=O)COC(=O)c2cc(S(=O)(=O)N3CCCC3)ccc2O)cc1	-2	6	nt	5	20	nt
Oc1ccc(-c2csc(-c3c[nH]c4ccccc34)n2)c(O)c1	36	-21	45	-15	22	nt
COc1ccc(/C=C/C(=O)OCC(=O)NCc2ccccc2Cl)cc1OC	24	17	nt	-2	16	nt
CC(C)(C)c1ncc(S(=O)(=O)c2ccc(C(F)(F)F)cn2)c(N)n1	0	17	3	14	-3	nt
CN(C)CCCN1c2ccccc2Sc2ccc(C(F)(F)F)cc21	21	44*	-1	29	37	31
CCOC(=O)N1CCC(NC(=O)c2ccc3c(c2)N=C(CC)c2ccccc2S3)CC1	40	45*	23	11	26	13
Cc1cccc2c(=O)c(-c3ccc4c(c3)OCO4)c(NC(=O)c3ccco3)oc12	47	42*	9	27	4	8
CC(C)c1ccc(Nc2c([N+](=O)[O-])c(=O)n(C)c3ccccc23)cc1	15	51*	3	7	30	52*
COc1ccc(CCn2c(-c3ccco3)nc3nc4ccccc4nc32)cc1	18	41*	16	28	9	12
CCOC(=O)C1CCCN(C2CC(=O)N(c3ccc(C(C)C)cc3)C2=O)C1 (configuration not stated)	25	42*	-8	23	18	30*
CCCOc1ccccc1OCC(=O)Nc1ccc(S(=O)(=O)N2CCCCC2)cc1	31	41*	2	7	14	32*
SMILES	tim23-1 inh	tim10-1 inh	SKKanGAS inh	TIM10 inh	NALP3 yeast inh	tim10-1 confirm
CC(C)(C)C1CCc2c(sc(NC(=O)CSc3ncn[nH]3)c2C#N)C1 (configuration not stated)	38	40*	-2	23	21	12
Cc1cc(C)n2nc(SCC(=O)N3CC(C)CC(C)C3)nc2n1 (configuration not stated)	-7	2	nt	8	17	nt
COc1ccc(S(=O)(=O)N2CCCCCC2)cc1NC(=O)CN1C(=O)NC(C)(c2ccccc2)C1=O (configuration not stated)	19	20	29	0	20	nt
CC1(C)CC(=O)c2sc(NC(=O)CCS(=O)(=O)c3ccccc3)nc2C1	48	46*	-2	31	9	37*
CC(=O)Nc1cccc(C(=O)/C=C/c2ccc(F)cc2)c1	21	41*	-6	33	25	31*
CCOc1ccc(NC(=O)COc2ccc(C(=O)NCc3cccc(OC)c3)cc2OC)cc1	-21	-13	nt	-14	6	nt
Cc1ccccc1-c1nc(CS(=O)(=O)CC(=O)NC2CC2)c(C)o1	-5	-5	12	-7	20	nt
CC(C)(C)C(=O)NCCN1C(=O)S/C(=C\c2ccc([N+](=O)[O-])cc2)C1=O	45	57*	-6	35	17	44*
Cc1c(NC(=O)Nc2ccc(C(C)(C)C)cc2)c(=O)n(-c2ccccc2)n1C	3	10	-1	-9	5	nt
N/C(=N\OC(=O)CCCOc1ccc(Cl)cc1Cl)c1ccccn1	21	59*	-10	40	23	39*
COc1ccc(CSCC(=O)Nc2ccc(S(=O)(=O)N3CCCCCC3)cc2)cc1	39	42*	-7	24	15	29
COc1ccc(C(C(=O)NC2CCCC2)N(C(=O)c2ccoc2C)c2ccc(C)c(C)c2)cc1 (configuration not stated)	24	41*	-16	35	-11	17
COc1cc2c(cc1OC)[C@@H](NC(=O)C(C)C)[C@H](OCc1ccccc1)C2	20	4	nt	-8	nt	nt
CC(CCc1ccccc1)NC(=O)COC(=O)c1ccc(S(C)(=O)=O)c([N+](=O)[O-])c1 (configuration not stated)	18	46*	1	4	6	14
O=C1OCCC1Sc1nc2ccccc2c(=O)n1-c1ccc(F)cc1 (configuration not stated)	7	19	-12	3	-4	nt
Cc1ccc2c(N)c(C(=O)N(c3ccccc3)c3ccccc3)sc2n1	13	44*	-1	26	-2	24
O=C1[C@H]2[C@@H](C(=O)N1c1cc(Cl)cc(Cl)c1)[C@]1(C(=O)Nc3ccccc31)N1CCC[C@@H]21	31	45*	-6	13	14	26
COc1ccc(CC(=O)Nc2cc(Cl)ccc2C(=O)O)cc1	11	-2	3	6	17	nt
Cc1noc(C)c1S(=O)(=O)Nc1ccccc1Oc1ccccc1	39	36	6	37	-11	nt
Cc1ccc(S(=O)(=O)n2nc(C)cc2C)cc1	3	18	-5	1	0	nt

Screening results deposited in PubChem BioAssay by several laboratories.
